# The other results are listed elsewhere or left out. Results filed as inconclusive are left out. Calls of active or inactive are those of the source. Calls come from the whole dose curve; as a rule, active = well fitted inhibition curve with a large enough effect; inconclusive = small, poorly fitted or top-dose-only effect, or effect the other way; inactive = flat fitted curve, though single readings scatter.
# Target: Pyruvate kinase PKM (Homo sapiens) (UniProt P14618)
# Experiment: Confirmation Concentration-Response Assay for Inhibitors of Human Muscle isoform 2 Pyruvate Kinase
# Settings: purified hPK-M2, Kinase-Glo ATP luminescence, 1 h; series mostly up to 57.5 µM; activity change, negative = inhibition: at the top concentration
# From the text: NIH Chemical Genomics Center [NCGC] Matthew G. Vander Heiden, M.D., Ph.D. [Harvard Medical School, 77 Avenue Louis Pasteur, Boston, MA 02115] MLPCN Grant: 1 R03 MH085679-01 NCGC Assay Overview: Human pyruvate kinase muscle 2 (hPK-M2) enzyme was supplied as a highly purified (>95% pure) preparation from Harvard Medical School and assayed for its ability to generate ATP from ADP using phosphoenolpyruvate (PEP) as a substrate. ATP generation was detected in a coupled reaction by luciferase-mediated luminescence, an ATP-dependent process. Pyruvate kinase substrates, PEP and ADP, were present in the assay at Km and approximately 10-fold below Km respectively. The enzyme was assayed at an intermediate level of activity to screen for both inhibitors and activators.
# NCGC Assay Protocol Summary: Three uL of substrate mix (at r.t.) in assay buffer (50 mM Imidazole pH7.2, 50 mM KCl, 7 mM MgCl2, 0.01% Tween 20, 0.05% BSA) was dispensed into white solid bottom 1,536 well microtiter plates so that the final concentrations of substrates in the assay were 0.1 mM ADP and 0.5 mM PEP. 23 nL of compound were delivered by a pin tool and 1 uL of enzyme mix in assay buffer (4 degree Celsius) was added. […] Two uL of detection mix (Kinase-Glo, Promega; at 4 degree Celsius protected from light) was added and luminescence read by a ViewLux (Perkin Elmer) at 5 second exposure/plate. […]
# Sequence of Pyruvate kinase PKM (Homo sapiens) (P14618 whole entry, looked up, canonical isoform): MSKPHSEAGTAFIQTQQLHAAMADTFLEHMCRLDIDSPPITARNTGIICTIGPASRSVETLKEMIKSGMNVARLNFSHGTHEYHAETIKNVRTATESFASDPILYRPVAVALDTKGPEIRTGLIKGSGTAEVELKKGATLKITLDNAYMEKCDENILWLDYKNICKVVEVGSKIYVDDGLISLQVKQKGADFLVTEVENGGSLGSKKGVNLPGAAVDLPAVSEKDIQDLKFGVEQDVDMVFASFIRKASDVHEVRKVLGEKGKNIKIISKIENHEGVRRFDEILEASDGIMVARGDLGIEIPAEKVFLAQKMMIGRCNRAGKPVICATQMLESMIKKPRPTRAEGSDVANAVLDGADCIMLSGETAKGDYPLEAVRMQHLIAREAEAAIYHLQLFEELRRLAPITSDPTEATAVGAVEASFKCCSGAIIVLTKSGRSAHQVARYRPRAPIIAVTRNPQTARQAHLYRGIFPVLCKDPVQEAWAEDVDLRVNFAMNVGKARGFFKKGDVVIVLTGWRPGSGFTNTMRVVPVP
row,SMILES,"activity change, negative = inhibition"
1,Cc1ccc(-c2nc3ccccn3c2Nc2ccc(F)cc2)o1,14% (inactive)

# Source: PubChem BioAssay AID2263 (National Center for Advancing Translational Sciences (NCATS), 2010)
